Shown are actives, neighbours in structure and some others; about 1.3% of the full set was active somewhere.
LmPK inhibitor – blocks Leishmania mexicana pyruvate kinase activity | purified LmPK, Kinase-Glo ATP luminescence, 1 h | hit rate 0.37% among 290,000 | Potency, µM (highest dose often 57.5 µM), for inactives: at the top dose activity change, negative = inhibition, most hits filed as inhibitors | Q27686 | AID 1721
Target sequence (Q27686 whole entry, looked up): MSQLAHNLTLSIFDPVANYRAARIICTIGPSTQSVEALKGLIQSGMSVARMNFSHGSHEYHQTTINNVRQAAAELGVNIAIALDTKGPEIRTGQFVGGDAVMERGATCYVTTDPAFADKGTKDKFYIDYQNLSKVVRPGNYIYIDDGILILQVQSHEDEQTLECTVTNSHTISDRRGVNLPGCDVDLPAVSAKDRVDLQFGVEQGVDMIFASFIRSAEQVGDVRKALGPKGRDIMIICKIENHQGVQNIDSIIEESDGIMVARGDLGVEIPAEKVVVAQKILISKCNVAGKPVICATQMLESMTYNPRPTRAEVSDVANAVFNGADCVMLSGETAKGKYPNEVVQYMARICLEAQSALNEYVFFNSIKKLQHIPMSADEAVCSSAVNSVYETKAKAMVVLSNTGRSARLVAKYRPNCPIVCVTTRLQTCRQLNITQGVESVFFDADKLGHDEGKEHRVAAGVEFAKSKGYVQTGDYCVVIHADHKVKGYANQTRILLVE
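Purified LmPK (0.1 nM) converted ADP (0.1 mM) to ATP with PEP (0.5 mM) in imidazole buffer pH 7.2 with KCl and MgCl2, 1 h at room temperature. ATP was read by Kinase-Glo luminescence; data normalized to uninhibited and no-enzyme controls.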
AmpC inh detg – AmpC beta-lactamase inhibition with detergent present; P00811; AmpC hydrolysis of nitrocefin, absorbance 480 nm, 0.01% Triton; Potency, µM (series often up to 114 µM), inactives show at the top dose activity change, negative = inhibition, most hits filed as inhibitors; hit rate 0.041% among 370,000; AID 485294;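 further: 0% = no-compound wells and -100% = no-enzyme wells; nearly all actives have a fitted effect of over 25% in size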
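20 mM phosphate pH 7.0 + 0.01% (detergent screen) or 0.0001% Triton X-100; 5.3 nM AmpC reagent; cpd preinc 15 min RT; nitrocefin (800 uM stock) to start; A480 q20 s × 4 min; Activity was normalised to no-enzyme and no-compound control wells.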
Giardia FBPA inh – blocks Giardia fructose-bisphosphate aldolase activity; purified Giardia FBPA; Potency, µM (series often up to 59.6 µM), inactives show at the highest dose activity, negative = inhibition, actives largely listed as inhibitors; hit rate 0.71% among 290,000; AID 2451; further: nearly all actives have a fitted effect of over 55% in size
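Giardia FBPA (40 nM reagent) was preincubated 10 min at RT with compound (up to 57.5 uM final), then substrate plus GAPDH/TPI/NAD/arsenate coupling system with diaphorase/resazurin was added; resorufin fluorescence (525/598 nm) was read after 20 min.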
AMA1 RON2 block – disrupts binding of P. falciparum AMA1 to RON2 | AlphaScreen AMA1-biotinylated RON2 peptide binding | Potency, µM (doses to about 58.2 µM), without a hit: at the top dose activity change, negative = inhibition, hits mostly inhibitors | hit rate 0.2% among 360,000 | AID 720542;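 further: 0% = vehicle wells and -100% = peptide control; nearly all actives have a fitted effect of over 45% in size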
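AMA1 (3D7) with his tag at 25 nM final met compounds first, then biotinylated RON2 peptide at 25 nM; detection used donor plus acceptor beads, 10 µg/mL apiece, read by AlphaScreen after 30 min at room temperature.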
AmpC no deterg – inhibitors of E. coli AmpC beta-lactamase without detergent; P00811; AmpC nitrocefin hydrolysis, absorbance 480 nm, 0.0001% Triton; Potency, µM (series often up to 57.1 µM), for the others: at the highest dose activity change, negative = inhibition, actives largely listed as inhibitors; hit rate 0.52% among 330,000; AID 485341;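 further: plate controls were no compound for no effect and no enzyme for full effect; nearly all actives have a fitted effect of over 20% in size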
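20 mM phosphate pH 7.0 + 0.01% (detergent screen) or 0.0001% Triton X-100; 5.3 nM AmpC reagent; cpd preinc 15 min RT; nitrocefin (800 uM stock) to start; A480 q20 s × 4 min; Activity was normalised to no-enzyme and no-compound control wells.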
The depositor's hits bear a star; u = inconclusive; x = not tested or not shown; [ ] = another dose, or the depositor's remark. The call rests on the fitted dose curve; in most records, active means well fitted curve in the direction sought with a large enough effect; inconclusive means small, poorly fitted or top-dose-only effect, or another doubt; inactive means no such curve, though single readings can be large; an effect the other way counts as inactive or inconclusive. Unless noted, on the % scale 0 is the no-effect control and ±100 the full control effect; potency means the concentration at half of the fitted maximal effect.

SMILES	LmPK inhibitor	AmpC inh detg	Giardia FBPA inh	AMA1 RON2 block	AmpC no deterg
CC(C)C(=O)Nc1nc2cc3c(cc2s1)OCO3	-5.8%	u	-1.4%	-7.2%	10µM*
Cc1ccnc(Nc2cccnc2)n1	x	x	x	5.5%	x
COc1ccc(OC)c(NC(=O)C2=C(C)C(=O)OC23CCCCCC3)c1	x	7.3%	x	x	x
O=C(C[C@H]1C(=O)N(Cc2ccccc2)C[C@@H]1c1ccc(Br)cc1)Nc1ccc(Br)cc1	x	x	x	-13.8%	x
O=c1[nH]c(=O)n(CCC2=CCCCC2)c(O)c1/C=N/Nc1cccc2ccccc12	-2.7%	4.0%	-28.3%	21.2%	28.2µM*
Cc1cccc(N2C(=O)NC(=O)/C(=C\c3cc(C)n(-c4sc5c(c4C#N)CCCC5)c3C)C2=O)c1C	0.5%	-7.5%	-8.6%	-0.1%	31.6µM*
Cc1ccc2c(c1)c(C)cc[n+]2Cc1ccccc1	-0.2%	-8.3%	-2.3%	-6.6%	-23.6%
O=C(COC(=O)c1ccc(NS(=O)(=O)c2cccs2)cc1O)NCc1ccccc1	0.4%	2.4%	11.3%	-11.5%	-23.7%
Fc1ccc(-[n+]2nc(Nc3ccccc3)sc2-c2c3ccccc3cc3ccccc23)cc1	1.7%	4.2%	22.4µM*	u	-7.2%
COc1cccc(C#CC2=CC(=O)C[C@H](c3ccc(F)cc3)C2)c1	x	x	x	-1.6%	x
COCCN1CCc2[nH]c(=S)[nH]c(=O)c2C1	-0.5%	-14.4%	u	18.6%	-7.4%
COc1ccc2c(c1OC)C(=O)N(c1ccc(C)cc1)C2	-7.6%	2.7%	2.2%	u	4.8%
CN(C)S(=O)(=O)c1cccc(NC(=O)c2ccc(S(=O)(=O)N3CCCCC3)cc2)c1	x	u	x	-8.5%	-34.4%
C[C@H](CO)N1C[C@H](C)[C@@H](CN(C)S(=O)(=O)c2ccccc2F)Oc2ncc(C#Cc3cccnc3)cc2C1=O	x	x	x	1.4%	x
CSc1ccccc1NC(=O)COc1ccc(Cl)cc1Cl	-0.5%	u	3.4%	119.7%	-23.7%
O=C(O)c1ccc(-c2nnc(-c3ccccc3)o2)cc1	12.6µM*	-12.9%	-1.3%	2.9%	-2.8%
COc1cc2ccc(=O)oc2c(O)c1O	x	x	25.1µM*	40.8%	x
Cc1cccc(C)c1NC(=O)/C(C#N)=C/c1ccc(-c2ccc(C(=O)O)cc2)o1	-1.7%	-13.6%	-10.3%	16.9%	-7.1%
COc1ccc(N2CCN(CC(O)COc3ccc(C)cc3C)CC2)cc1 (configuration not stated)	-3.2%	-0.2%	-9.4%	25.1µM*	62.4%
OC(CNCc1ccccc1)Cn1ccc2ccccc21 (configuration not stated)	0.4%	1.4%	-12.9%	-24.6%	17.8µM*
COc1ccccc1N1CCN(C(=O)c2cc(C3CC3)on2)CC1	1.5%	u	-8.9%	-9.6%	20µM*
CC(=O)c1c(NC(=O)C(C)C)nc(C)nc1-c1ccccc1	4.0%	-2.2%	-20.1%	0.5%	-16.1%
C/C=C/c1cc(CN2CCN(c3ccc(OC)cc3)CC2)c(O)c(OC)c1	-2.3%	1.7%	-11.0%	22.4µM*	81.8%
COc1ccc(S(=O)(=O)c2cc(NS(=O)(=O)c3ccc(Cl)cc3)c(C)c(C)c2O)cc1	x	-1.0%	x	x	x
CCOC(=O)c1c(NC(=O)c2ccc(S(=O)(=O)N3CCC(C)CC3)cc2)sc2c1CCN(CC)C2	x	2.3%	x	x	x
SMILES	LmPK inhibitor	AmpC inh detg	Giardia FBPA inh	AMA1 RON2 block	AmpC no deterg
CC1CN(Cc2c(O)ccc3c2oc(=O)c2ccccc23)CC(C)O1 (configuration not stated)	-1.4%	0.4%	15.8µM*	u	11.1%
CN(C)CC1(C)Cc2ccsc2C1O (configuration not stated)	x	x	x	0.0%	x
O=c1cc2oc3cc(O)c(O)cc3c(-c3ccccc3[N+](=O)[O-])c-2cc1O	-28.0%	-7.1%	u	0.708µM*	1.12µM*
CC(C)(C)C1=CC=C(C(C)(C)C)C(=O)C1=O	22.4µM*	8.2%	7.92µM*	x	-10.1%
COc1cccc(Cn2nnc(C(=O)NCc3ccc4c(c3)OCO4)c2N)c1	-1.6%	1.0%	-3.4%	11.1%	35.5µM*
COc1ccc(N2CCN(Cc3cc4c(cc3O)CCC4)CC2)cc1	5.8%	2.2%	1.2%	15µM*	-2.8%
Cc1cccc(N=C2NN=C(c3ccccc3F)CS2)c1C	1.7%	-0.1%	2.6%	-13.1%	12.6µM*
O=C(Nc1cccc(Cl)c1)c1ccc2sc([C@H]3C[C@H](O)[C@@H](CO)O3)nc2c1	x	x	x	7.1%	x
CCN(CC)CCNC(=O)c1nn(-c2ccc(Cl)cc2)c2c1CCc1cc(OC)ccc1-2	x	x	x	-22.2%	x
O=C(/C=C/c1ccccc1)c1ccc(NC2=NCCCS2)cc1	-11.7%	u	5.2%	-6.9%	28.2µM*
COc1ccc(NC(=O)N2CCCc3ccccc32)cc1	-6.4%	-14.3%	-6.2%	-0.2%	-7.5%
CC(=O)C(=Nc1ccccc1Cl)NNc1ccc(Cl)cc1	4.6%	-4.1%	-4.1%	20µM*	-26.8%
C=CCn1c(SCC(=O)NCCCC)nc2scc(-c3ccco3)c2c1=O	1.4%	u	-5.1%	-19.6%	-23.4%
O=C(Nc1ccc(CSc2ccccc2)cc1)c1ccco1	-5.3%	-9.9%	x	-7.3%	-36.2%
CN(C)C=Nc1ccc([N+](=O)[O-])c2ccccc12	x	x	x	-7.6%	x
Cc1ccc(-c2onc(C)c2C)cc1S(=O)(=O)Nc1cccc(Cl)c1C	x	-3.9%	x	x	x
O=C(NNc1nc(-c2ccccc2)cs1)c1cccs1	-2.7%	-1.8%	4.6%	50.0%	8.91µM*
CCCn1nc(NC(=O)C2CCCO2)c2cc3cc(C)ccc3nc21 (configuration not stated)	6.8%	4.6%	-6.3%	1.12µM*	44.1%
COc1cc(/C=N/NC(=O)c2ccc(F)cc2)ccc1OC(=O)c1ccco1	3.2%	-1.9%	-1.1%	8.0%	10µM*
O=C(CN(c1ccc(Cl)cc1)S(=O)(=O)c1ccc(Cl)c([N+](=O)[O-])c1)NCCc1ccc(F)cc1	-1.3%	-2.6%	1.3%	-4.3%	31.6µM*
COc1ccc2[nH]c3c(=O)n(CCCCC(=O)NCCN4CCCC4)c(=S)[nH]c3c2c1	7.08µM*	5.8%	-13.6%	20.8%	46.9%
CCCC[C@]12Cc3cc(C#N)ccc3C(O1)c1c(cc(C)n(-c3ccccc3)c1=O)O2	-11.0%[11.5 µM]	u	-11.9%[12.9 µM]	x	u
